Test results as given in PubChem BioAssay AID1159580 (chemical genetic matrix, 2015).
The campaign covered roughly 5,500 compounds. About 2,000 (36%) were called active. Inconclusive results (about 18%) are left out. No stated cut-off is given here; in the data, active means normalized growth mostly below about 0.91 (no sharp cut-off); inconclusive means no clear call, values can overlap the other calls; inactive means mostly above about 0.92. This is one part of the list.

Test: chemical genetic growth profiling, strain panel (AID 1159580);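 further: tested at 20 µM; growth read once vehicle control cultures reached saturation at 30 °C; 1 = growth at the plate median or of vehicle wells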
Settings: S. cerevisiae deletion strains, growth OD

Measured: normalized growth

CCSCCC(N)C(=O)O (stereo not drawn)
inactive: locus YHR030C, strain SLT2, stronger effect = lower value 1.06 | locus YHR079C, strain IRE1, stronger effect = lower value 1.05 | locus YJL095W, strain BCK1, stronger effect = lower value 1.04 | locus YJR066W, strain TOR1, stronger effect = lower value 1.01 | locus YLR113W, strain HOG1, stronger effect = lower value 1.04 | locus YNL183C, strain NPR1, stronger effect = lower value 1.02 | locus YOR231W, strain MKK1, stronger effect = lower value 1.03 | locus YPL256C, strain CLN2, stronger effect = lower value 1.05
